Assay outcomes as filed in PubChem BioAssay.
pS6 MEF inh – inhibitors of mTORC1 signaling in Tsc2-/- p53-/- MEF cells; Tsc2-/- p53-/- MEF, phospho-rpS6 immunofluorescence/PI, 24 h; Potency, µM (series often up to 38.3 µM), actives largely listed as inhibitors; 0.78% of 44,000 active; also: nearly all actives have a fitted effect of over 50% in size
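Read-out: phospho-S6 Alexa-488 intensity over PI intensity per well, scored as % active cells using thresholds from rapamycin (7.5 nM) and DMSO controls. Tsc2-/-, p53-/- MEFs exposed to compound for 24 h; PI cell count recorded as viability.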
PMP22 txn – modulates PMP22 transcription in S16 Schwann cells; S16 Pmp22-F2sN Schwann cells, FLuc/NLuc coincidence luminescence, 24 h; Potency, µM (titrated, usually from 57.5 µM), actives largely listed as inhibitors; 2% of 43,000 active; active = clear falling dose curves in both reporters; inconclusive = both reporters move, but less clearly or upward; inactive = either reporter flat; the % is the NLuc reporter signal
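Transcriptional readout in edited S16(c9) cells: two luciferases reported from the Pmp22 locus, measured in turn after 24 h compound incubation.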
S16 viability – S16 Schwann cell cytotoxicity | S16 Pmp22-F2sN Schwann cells viability, CellTiter-Glo, 24 h | Potency, µM (top dose mostly 57.5 µM), actives largely listed as cytotoxic | 0.48% of 43,000 active | AID 1508642; also: nearly all actives have a fitted effect of over 65% in size
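Viability was measured by CellTiter-Glo luminescence (15 min, room temperature). This followed 24 h at 37 °C of compound exposure (23 nL pin transfer) in S16 Pmp22-F2sN Schwann cells, 500-1,000 per well.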
SKOV3 invasion – ovarian cancer metastasis inhibition, 3D TME model. SKOV3ip1-GFP adhesion/invasion on 3D omental model, fluorescence. Potency, µM (series often up to 45.8 µM), hits mostly inhibitors. 0.1% of 46,000 active; also: nearly all actives have a fitted effect of over 65% in size
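qHTS, 4-pt dose (0.36-46 umol/L); SKOV3ip1-GFP, 1,200 cells/well, no FBS; primary omental fibroblast/mesothelial co-culture 48 h pre-grown; 2 h RT + 16 h 37 C; PBS wash, 4% PFA; GFP count 488/509 nm.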
HTT-AS act – activators of huntingtin-antisense promoter activity; HEK293 HTT-AS promoter firefly luciferase reporter, 24 h; response scale: percent change from vehicle, -100% = no light; Potency, µM (doses to about 57.5 µM), usual class: activators; 0.24% of 48,000 active; also: nearly all actives have a fitted effect of over 55% in size
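HEK293 cells carrying firefly luciferase reporters were seeded at 2,500 per well in Opti-MEM and cultured for 24 h. They were then treated with compounds at up to 57.5 uM final for 24 h at 37 degrees C before Dual-Glo luminescence readout.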
HTT promoter inh – HTT promoter inhibition; HEK293 HTT promoter firefly luciferase reporter, 24 h; Potency, µM (top dose mostly 57.5 µM), actives largely listed as inhibitors; 0.93% of 48,000 active; also: nearly all actives have a fitted effect of over 50% in size
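HEK293 luciferase promoter-reporter cells (2,500/well) plated 24 h, then compounds added at up to 57.5 uM final for 24 h at 37 °C. Firefly luminescence by Dual-Glo, normalized to vehicle (0%) and zero RLU (-100%).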
Numbers stand for hits; - = inactive; ? = inconclusive; . = not tested or not shown; [ ] = remark or other dose. Sampled rows, rich in hits. Any-hit rate of the full collection: about 3.6%. Unless noted, calls follow the shape of the dose curve; as a rule, active = well fitted curve in the direction sought with a large enough effect; inconclusive = small, poorly fitted or top-dose-only effect, or another doubt; inactive = no such curve, though single readings can be large; an effect the other way counts as inactive or inconclusive.

SMILES	pS6 MEF inh	PMP22 txn	S16 viability	SKOV3 invasion	HTT-AS act	HTT promoter inh
COC(=O)c1ccc(O)c2ncc(-c3ccc(C(=O)N4CCN(C)CC4)cc3)cc12	.	.	.	.	.	-
CO[C@H]1C[C@@H]2CC[C@@H](C)[C@@](O)(O2)C(=O)C(=O)N2CCCC[C@@H]2C(=O)O[C@H]([C@H](C)C[C@@H]2CC[C@H](OC(=O)C(C)(CO)CO)[C@H](OC)C2)CC(=O)[C@H](C)C=C(C)[C@@H](O)[C@@H](OC)C(=O)[C@H](C)C[C@H](C)C=CC=CC=C1C	.	.	.	-	-	-
CC1(C)CCC[C@@]2(C)[C@@H]1CC[C@@]1(C)OC(=O)C[C@H]21	.	.	.	-	-	-
CCN(c1ccccc1)S(=O)(=O)c1cc(C(=O)Nc2ccc(Br)cc2)ccc1F	14.7µM	?	-	-	-	?
COc1ccc(C(=O)NCCn2cc(SCc3cccc(F)c3)c3ccccc32)cc1OC	-	?	-	-	-	25µM
CSc1ncc(Cl)c(C(=O)N(Cc2ccc(N(C)C)cc2)Cc2ccco2)n1	-	?	-	-	-	?
O=c1c(-c2ccc(O)cc2)coc2cc(OC3O[C@H](CO)[C@H](O)[C@H](O)[C@H]3O)cc(O)c12 (some centres not stated)	.	.	.	-	-	-
CCOC(=O)c1c(NC(=O)c2ccc(S(=O)(=O)N3CCCC(C)C3)cc2)sc2c1CC(C)(C)NC2(C)C (configuration not stated)	?	?	?	-	?	-
OCCN(CCO)c1ncnc2c1cnn2-c1ccc(F)cc1	-	-	-	-	7.94µM	-
CC(C)CS(=O)(=O)c1oc(-c2ccc(F)cc2)nc1S(=O)(=O)c1ccccc1	0.736µM	?	4.47µM	?	-	?
CC(Sc1ncc(S(=O)(=O)c2ccc(C(C)C)cc2)c(N)n1)C(=O)Nc1ccccc1 (configuration not stated)	-	?	-	-	-	32µM
CN(C)CCC=C1c2ccccc2COc2ccc(CC(=O)O)cc21	.	.	.	-	-	-
CCOc1ccc(NC(=O)c2sc3nc4c(cc3c2N)CCCCCC4)cc1	20.7µM	?	-	-	-	?
CCCNc1nc2c(c(=O)n(C)c(=O)n2C)n1CC(O)COc1ccccc1 (configuration not stated)	-	?	-	-	-	-
O=S(=O)(c1ccccc1)c1nc(-c2ccc(F)cc2)oc1NCc1ccccc1	-	-	-	-	-	-
O=C(Nc1ccc(Br)cc1)c1cccc(S(=O)(=O)N2CCc3ccccc32)c1	-	?	-	-	-	25.1µM
C[C@@]12O[C@@H](C[C@]1(O)CO)n1c3ccccc3c3c4c(c5c6ccccc6n2c5c31)CNC4=O	.	.	.	?	-	?
COc1ccc(NS(=O)(=O)c2ccc3c(c2)CCN3C(=O)C2CC2)cc1OC	-	?	?	-	-	3.98µM
Cc1ccc(C)c(NS(=O)(=O)c2ccc3c(c2)CCCN3C(=O)C2CCC2)c1	-	?	?	-	-	?
COC(=O)c1c(NC(=O)c2cc(OC)c(OC)c(OC)c2Br)sc2c1CCC(C)C2 (configuration not stated)	-	-	-	-	-[11.5 µM]	-
CCCC1=Nc2cc(C(=O)NCc3ccccc3)ccc2Sc2ccccc21	?	12µM	?	?	-	?
Cc1cc2nc(-c3cccc(NC(=O)COc4ccc(Cl)c(C)c4)c3)oc2cc1C	-	?	-	-	?	-
Cc1cnc(CNC(=O)c2c(=O)c3ccc(N4CCCN(C)CC4)nc3n3c2sc2ccccc23)cn1	.	.	.	-	-	-
Cc1ccc(-n2nc(C(=O)N3CCN(c4cccc(C(F)(F)F)c4)CC3)c(=O)n(C)c2=O)cc1	-	?	-	-	-	31.6µM
C[C@@H]1CN(CC(=O)Nc2ccc3c(c2)Cc2cccc(-c4cc(=O)cc(N5CCOCC5)o4)c2S3)C[C@H](C)O1	.	.	.	-	-	?
SMILES	pS6 MEF inh	PMP22 txn	S16 viability	SKOV3 invasion	HTT-AS act	HTT promoter inh
COc1cc(NC(=O)Cn2nc(C(F)(F)F)c3c2CCCC3)cc(OC)c1OC	-	?	-	-	-	22.4µM
CCOC(=O)c1cc(-c2ccccc2)n(CCC(=O)Nc2ccc(Cl)c(C(F)(F)F)c2)c1C	-	?	?	?	-	22µM
COc1ccc(OC)c(NC(=O)CSC2=Nc3ccccc3C3=NC(CCC(=O)NCc4ccccc4)C(=O)N23)c1 (configuration not stated)	-	12µM	?	-	-	-
COc1cc(Nc2nc(SCC(=O)c3ccc(Cl)c(Cl)c3)nc3ccccc23)cc(OC)c1	11.7µM	?	-	-	-	-
Cc1ccn(-c2ccc(-c3ncco3)cc2)c(=O)c1-c1ccc2nc(N)ncc2c1	.	.	.	-	-	-
COc1cc(NC(=O)c2ccc(-c3ccc(Cl)cc3)o2)cc(OC)c1	.	.	.	-	-	?
CCCCCNC(=O)c1cc2c(=O)n3ccccc3nc2n1C	-	-	-	?	2µM	-
CC(C)(O)CC(=O)NCCn1ccc2ncnc(Nc3ccc(Oc4cccc(C(F)(F)F)c4)c(Cl)c3)c21	.	.	.	-	-	-
COc1cc(OC)cc(-c2ccc3ncc4ccc(=O)n(-c5ccc(N6CCNCC6)c(C(F)(F)F)c5)c4c3c2)c1	.	.	.	-	-	?
Cc1cccc(NC(=O)c2c(NC(=O)C(F)(F)F)sc3c2CCCCC3)c1	-	10µM	?	?	-	2µM
CCc1ccc(NC(=O)c2cc(=O)c3ccc(C)c(C)c3o2)cc1	?	16.3µM	?	-	-	?
CCOC(=O)COc1ccc(/C=C(\C#N)c2nc3ccc(C)cc3[nH]2)cc1OC	-	8.91µM	8.91µM	-	-	-
COc1cccc(Nc2c(C(N)=O)cnc3c(C)cc(S(=O)(=O)c4cccc(C(=O)N(C)C)c4)cc23)c1	.	.	.	-	-	-
C=C[C@@H]1CN2CCC1C[C@@H]2C(O)c1ccnc2ccc(OC)cc12 (some centres not stated)	.	.	.	-	-	-
CC1CCN(S(=O)(=O)c2ccc(C(=O)Nc3sc4c(c3C(N)=O)CC(C)(C)NC4(C)C)cc2)CC1	18.5µM	?	?	?	-	-
